# Assay outcomes: PubChem, National Center for Advancing Translational Sciences (NCATS)
# AMA1-RON2 inh – disrupts binding of P. falciparum AMA1 to RON2; AlphaScreen AMA1-biotinylated RON2 peptide binding; Potency, µM (series often up to 58.2 µM), for inactives: top-dose activity change, negative = inhibition, actives largely listed as inhibitors; 360,000 compounds, 0.2% hits; AID 720542;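 further: potency means the concentration at half of the fitted maximal effect; 0% = vehicle wells and -100% = peptide control; nearly all actives have a fitted effect of over 45% in size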
#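 AMA1 (3D7) with his tag at 25 nM final met compounds first, then biotinylated RON2 peptide at 25 nM; detection used donor plus acceptor beads, 10 µg/mL apiece, read by AlphaScreen after 30 min at room temperature.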
# Pf growth 48h – inhibits P. falciparum growth in the first generation, 48 h; P. falciparum luciferase growth in erythrocytes, 48 h; Potency, µM (highest dose often 28.7 µM), for the others: at the top dose activity change, negative = inhibition, actives largely listed as inhibitors; 310,000 compounds, 5.9% hits; further: potency means the concentration at half of the fitted maximal effect; on the % scale 0 is the no-effect control and ±100 the full control effect
#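 A one-generation exposure of luciferase-tagged malaria parasites in RPMI 1640/Albumax erythrocyte culture, 37 C and 5% CO2. Inhibition is inferred from decreased luminescence after adding detection reagent.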
# HCV inh – inhibitors of hepatitis C virus infection | Huh7.5.1 HCVcc-Cre infection, luciferase reporter, 44 h | Potency, µM (titrated, usually from 41.8 µM), for the others: top-dose activity change, negative = inhibition, hits mostly inhibitors | 340,000 compounds, 3.4% hits; further: potency means the concentration at half of the fitted maximal effect; on the % scale 0 is the no-effect control and ±100 the full control effect
#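 Cells seeded at 1,000/well and cultured 4 h, then compounds added followed by HCVcc-Cre virus (~0.5 moi). After 44 h further culture, luciferase substrate was added, plates held 15 min at room temperature, and luminescence read for 15 sec.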
# Shiga inhibitor – Shiga toxin inhibition; Vero cells, Shiga toxin protein synthesis inhibition reporter; inhibition, % at 38.7 µM; 290,000 compounds, 9.2% hits; AID 2315; in the data active means inhibition mostly above about 28%, no sharp cut-off; inactive means mostly below about 43%; further: 0% is about no effect
# Pf growth 96h – inhibits malaria parasite growth, 96 h. P. falciparum luciferase reporter growth, 96 h. Potency, µM (doses to about 28.7 µM), without a hit: top-dose activity change, negative = inhibition, actives largely listed as inhibitors. 320,000 compounds, 6.9% hits; further: potency means the concentration at half of the fitted maximal effect; on the % scale 0 is the no-effect control and ±100 the full control effect
#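 Plates of compound plus infected erythrocytes (2% hematocrit, 0.05% parasitemia final) incubate 96 hours, 37 C, 5% CO2. Detection reagent added; reduced luminescence from the parasites' luciferase reporter flags inhibition.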
# Cycloheximide cs – affects cycloheximide protein synthesis inhibition readout, counter-screen | cell reporter, cycloheximide protein synthesis inhibition counterscreen | max response, % | 300,000 compounds, 12% hits; in the data active means max response mostly above about 13%, no sharp cut-off; inactive means mostly below about 14%; further: read at 38.3 µM for the half of the compounds with a filed dose; 0% is about no effect
# An asterisk follows results filed as active; i = inactive; ? = inconclusive; . = no result given; + = active, no number; [ ] = another dose, or the depositor's remark. An excerpt weighted towards active compounds, which were near 21% of everything screened. Unless noted, the call rests on the fitted dose curve; in most records, active means well fitted curve in the direction sought with a large enough effect; inconclusive means small, poorly fitted or top-dose-only effect, or another doubt; inactive means no such curve, though single readings can be large; an effect the other way counts as inactive or inconclusive.
SMILES,AMA1-RON2 inh,Pf growth 48h,HCV inh,Shiga inhibitor,Pf growth 96h,Cycloheximide cs
O=C(N/N=C/c1cc([N+](=O)[O-])ccc1O)c1c[nH]c2ccccc12,136%,?,-17%,11,?,-3
COc1ccc(S(=O)(=O)N2CCOCC2)cc1NC(=O)Cc1coc2cc(C)c(C)cc12,-2%,?,-14%,3,?,-2
Cc1noc(C)c1COc1ccc(C(=O)OCC(=O)N2CC(=O)Nc3ccccc32)cc1,5%,4.7µM*,18%,-9,?,-2
N#CC1(NC(=O)CN2C(=O)c3ccc([N+](=O)[O-])cc3C2=O)CCCCC1,20%,15%,4%,.,20%,.
COc1ccc(-c2nnc3n(CCc4ccccc4)c(=O)c4ccccc4n23)c(OC)c1,14%[11.6 µM],13µM*,10%,6,4.7µM*,0
COc1ccc(S(=O)(=O)Nc2ccc(Nc3ccccc3)cc2)cc1,-9%,.,?,.,.,.
CCCOc1ccc(C(=O)Nc2ccc(CN3CCOCC3)cc2)cc1,-10%,-45%,?,13,?,6
O=C(OCC(=O)N1CCOCC1)c1cc(F)c(F)cc1Cl,-3%,17%,10%,1,26%,-3
COc1ccc(NC(=O)N(C)C[C@H]2Oc3ccc(NC(=O)Nc4ccc5c(c4)OCO5)cc3C(=O)N([C@H](C)CO)C[C@@H]2C)cc1,-11%,.,3%,.,.,.
COc1ccc(/C=C/CN2CCC(C(=O)NC(c3ccc(F)cc3)c3ccc4ccccc4n3)CC2)cc1 (centres undefined),-19%,.,.,.,.,.
CC(=O)Nc1cccc(C(=O)OCC(=O)c2ccccc2Cl)c1,4%,191%,-3%,125*,107%,35*
CN1CCN(c2ccc(S(=O)(=O)N3CCCCC3)cc2NC(=O)/C=C/c2ccc(Cl)c([N+](=O)[O-])c2)CC1,-15%,2.9µM*,?,.,5.9µM*,.
CCCCC(=O)N1C(C)CCC1C (centres undefined),-5%,.,.,.,.,.
CCCC(=O)Nc1ccc(C#Cc2ccccc2)cc1,12%,52%,?,115*,-34%,51*
CCOC(=O)C1CCN(C(=O)CN(c2ccc(OC)cc2)S(=O)(=O)c2c(C)noc2C)CC1,-2%,.,4%,3,43%,8
COc1ccc(OCCCC(=O)Nc2nc(C)c(C(C)=O)s2)cc1,10%,21%,-1%,24,i,-2
CC(=O)Nc1ccc(C(=O)c2ccccc2)cc1,-7%,33%,-30%,34,54%,16*
CCSc1cc(N2CCOCC2)nc(-c2ccccc2)n1,-3%,?,-8%,-3,?,-2
CCOC(=O)c1cnc(Nc2ccccc2)nc1C(F)(F)F,20%,41%,-10%,92*,62%,36*
COC(=O)c1sc(-c2ccc(Cl)cc2)cc1NC(=O)c1ccccc1C(=O)O,-2%,62%,1%,72*,67%,31*
CCC(=O)Nc1cccc(-c2csc(-c3ccccc3)n2)c1,12%,34%,?,62*,-2%,54*
O=C(NC(C1CC1)C1CC1)C1CCC(=O)N(CCCN2CCCC2=O)C1 (centres undefined),2%,-10%,12%,13,-21%,17*
O=C(c1ccco1)N1CCN(c2ncnc3c2cnn3-c2ccccc2)CC1,-9%,7%,-12%,41,.,25*
